GSH bead fluor – compound fluoresces at 488/530 nm on GSH beads; fluorescence (KMESF) at 10 µM; GSH beads flow cytometry, compound fluorescence 488/530 nm; hits give high values; actives 0.25% (n = 190,000); in the data active means fluorescence above about 89;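 further: glutathione beads carrying GST-tagged Bcl family fusion proteins plus one bare bead set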
RGS7-Gao reg – regulators of human RGS7-Galphao interaction. Multiplexed bead flow cytometry, RGS7-Galphao binding; actives lie on both sides. P09471. AID 1439. binding response (% of control), % at 10 µM. actives 0.35% (n = 220,000); in the data active means binding response below about 49% or above about 150%; inconclusive means no clear call, values can overlap the other calls; inactive means in between;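 further: fluorescent Galphao held in activated GDP-AlF4 state binding bead-coupled RGS7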
Target sequence (P09471 whole entry, looked up): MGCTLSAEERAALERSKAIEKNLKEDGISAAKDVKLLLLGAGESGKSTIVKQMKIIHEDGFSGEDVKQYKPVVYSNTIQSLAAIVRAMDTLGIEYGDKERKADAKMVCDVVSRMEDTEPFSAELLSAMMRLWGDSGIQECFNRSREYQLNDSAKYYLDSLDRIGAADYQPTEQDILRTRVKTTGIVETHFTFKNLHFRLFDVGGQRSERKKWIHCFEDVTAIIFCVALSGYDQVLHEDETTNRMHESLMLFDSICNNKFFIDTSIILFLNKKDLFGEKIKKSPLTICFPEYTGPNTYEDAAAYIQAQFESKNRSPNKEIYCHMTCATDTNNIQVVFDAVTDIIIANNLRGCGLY
RGS8-Gao – human RGS8-Galphao interaction regulation | AID 1423 | multiplexed bead flow cytometry, RGS8-Galphao binding; actives lie on both sides | actives 0.34% (n = 220,000) | P09471 | response (percent of control binding), % at 10 µM; in the data active means response below about 60% or above about 140%; inactive means in between;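 further: Galphao activated as the GDP aluminium fluoride complex binding bead-coupled RGS8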
RGS16-Gao HTS – regulators of human RGS16-Galphao interaction; binding response (% of control), % at 10 µM; actives 0.38% (n = 220,000); AID 1441; bead-based flow cytometry RGS16-Galphao binding, fluorescence; actives lie on both sides;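 further: Galphao activated by GDP with aluminum fluoride before binding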
RGS4-Gao reg – human RGS4-Galphao interaction regulation. P09471. Multiplexed bead flow cytometry, RGS4-Galphao binding; actives lie on both sides. binding response (% of control), % at 10 µM. actives 0.33% (n = 220,000). AID 1415; in the data active means binding response below about 49% or above about 150%; inactive means in between;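 further: fluorescent Galphao activated with aluminum fluoride binding bead-coupled RGS4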
Avidin bead fluor – compound fluoresces at 488/530 nm on avidin beads; actives 0.38% (n = 220,000); compound fluorescence 488/530 nm, flow cytometry; hits give high values; fluorescence (KMESF) at 10 µM; AID 1775; in the data active means fluorescence above about 47
RGS-Gao – RGS4-Galphao interaction regulator (human); RGS4–Galpha-o binding response, % at 10 µM; multiplexed bead flow cytometry, RGS–Galpha-o binding; shares compounds with RGS16-Gao HTS; AID 1504; actives 99% (n = 1,600);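 further: fluorescently labeled Galpha-o bound to GDP with aluminium fluoride binding biotinylated RGS beads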
Target sequence (P09471 whole entry, looked up): as above
Target sequence (P49798 whole entry, looked up): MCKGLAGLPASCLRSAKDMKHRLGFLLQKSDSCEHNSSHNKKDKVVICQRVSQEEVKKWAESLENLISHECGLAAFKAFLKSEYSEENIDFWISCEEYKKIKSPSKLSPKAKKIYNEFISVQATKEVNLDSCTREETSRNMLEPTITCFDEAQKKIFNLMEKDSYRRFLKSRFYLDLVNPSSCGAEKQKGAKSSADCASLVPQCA
Biotin-avidin – interferes with biotinylated probe binding to avidin beads; shares compounds with RGS16-Gao HTS; streptavidin beads, fluorescein-biotin binding, flow cytometry; inhibition, % at 10 µM; 1,700 tested, under 10 active;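 active means inhibition above 50%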;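 further: median green fluorescence of gated singlet beads compared with DMSO control wells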
RGS8-Gao confirm – confirmation of regulators of human RGS8-Galphao interaction | shares compounds with RGS16-Gao HTS | bead-based flow cytometry RGS8-Galphao binding, fluorescence; actives lie on both sides | binding response (% of control), % at 10 µM | actives 3% (n = 1,700); in the data active means binding response below about 72% or above about 130%; inactive means in between;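 further: Galphao activated as GDP AlF4 complex before binding bead RGS8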
RGS7-Gao single – confirmation of regulators of human RGS7-Galphao interaction | shares compounds with RGS16-Gao HTS | bead-based flow cytometry RGS7-Galphao binding; actives lie on both sides | response (percent of control binding), % at 10 µM | actives 7.8% (n = 1,700) | AID 1837; in the data active means response below about 75% or above about 130%; inactive means in between;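 further: fluorescent Galphao activated with GDP and aluminum fluoride binding bead-coupled RGS7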
RGS16-Gao conf – confirmation of regulators of human RGS16-Galphao interaction; actives 4% (n = 1,700); AID 1838; response (% of control binding), % at 10 µM; shares compounds with RGS16-Gao HTS; bead-based flow cytometry, RGS16-Galphao binding; actives lie on both sides; in the data active means response below about 74% or above about 130%; inactive means in between;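 further: Galphao activated as the GDP aluminium fluoride complex binding bead-coupled RGS16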
RGS4-Gao single – confirmation of regulators of human RGS4-Galphao interaction. shares compounds with RGS16-Gao HTS. RGS4-Galphao binding, multiplexed bead flow cytometry; actives lie on both sides. binding response (% of control), % at 10 µM. actives 4% (n = 1,700). AID 1840; in the data active means binding response below about 74% or above about 130%; inactive means in between
RGS19-Gao single – confirmation of regulators of human RGS19-Galphao interaction; shares compounds with RGS16-Gao HTS; bead-based flow cytometry RGS19-Galphao binding; actives lie on both sides; response (percent of control binding), % at 10 µM; actives 5% (n = 1,700); AID 1841; in the data active means response below about 50% or above about 160%; inactive means in between
Of the large screens only hits and unclear results are named; the others gave an inactive call (follow-up assays come after a bar, where shown); [ ] = another dose, or the depositor's remark. Only some compounds are listed: those with a hit (about 1.2% of all), similar ones and a draw of the others. Unless noted, how the calls were made is not given here.

CCc1ccc(S(=O)(=O)/N=C2/C=C(Sc3ncn[nH]3)C(=O)c3ccccc32)cc1	RGS16-Gao HTS 24 | RGS-Gao 92
CN(C)c1cccc(C(=O)Nc2cc(C(F)(F)F)ccc2-n2cnc3ccccc32)c1	RGS16-Gao HTS 196.9[activator] | RGS-Gao 106.1 | Biotin-avidin inactive | RGS8-Gao confirm inactive | RGS7-Gao single inactive | RGS16-Gao conf inactive | RGS4-Gao single inactive | RGS19-Gao single inactive
CCCN1CCN(CCCNC(=O)CCNC(=O)Cn2ccc3ccccc3c2=O)CC1	RGS8-Gao 142[activator] | RGS-Gao 104 | Biotin-avidin inactive | RGS8-Gao confirm inactive | RGS7-Gao single inactive | RGS16-Gao conf inactive | RGS4-Gao single inactive | RGS19-Gao single inactive
Cc1cc(N2CCN(C(c3ccccc3)c3ccccc3)CC2)n2ncnc2n1	none (no result: RGS7-Gao reg, RGS8-Gao, RGS16-Gao HTS, RGS4-Gao reg, Avidin bead fluor) | Biotin-avidin inactive | RGS8-Gao confirm inactive | RGS7-Gao single inactive | RGS16-Gao conf inactive | RGS4-Gao single inactive | RGS19-Gao single inactive
O=C1c2cccc3c(O)ccc(c23)C(=O)N1Cc1ccccc1	GSH bead fluor 162, RGS7-Gao reg 164[activator], RGS16-Gao HTS 186[activator], RGS4-Gao reg 181[activator], Avidin bead fluor 81 | Biotin-avidin inactive | RGS8-Gao confirm 126[activator] | RGS7-Gao single 264[activator] | RGS16-Gao conf 203[activator] | RGS4-Gao single 204[activator] | RGS19-Gao single 219[activator]
Cc1cccc(C)c1NC(=O)C(=O)c1cn(C)c2ccccc12	none
O=C(NCc1cccnc1)c1ccccc1Br	none
O=C(C/C=N\OCc1ccc([N+](=O)[O-])cc1)Nc1ccc(Br)cc1	RGS7-Gao reg 157[activator] | RGS-Gao 106 | Biotin-avidin inactive | RGS8-Gao confirm inactive | RGS7-Gao single inactive | RGS16-Gao conf inactive | RGS4-Gao single inactive | RGS19-Gao single inactive
CCOC(=O)/C=C1\SCC(=O)N1CC(=O)Nc1ccc2c(c1)CCC2	none
CCN(CC)S(=O)(=O)c1cccc(-c2nnc(SCC(=O)NC)n2CCc2ccccc2)c1	RGS7-Gao reg 246[activator], Avidin bead fluor 161 | RGS-Gao 128 | Biotin-avidin inactive | RGS8-Gao confirm inactive | RGS7-Gao single inactive | RGS16-Gao conf inactive | RGS4-Gao single inactive | RGS19-Gao single inactive
Cc1nn(CCCC(=O)N2CCN(c3ccc(F)cc3)CC2)c(C)c1[N+](=O)[O-]	RGS7-Gao reg 19, RGS8-Gao 18, RGS16-Gao HTS 15, RGS4-Gao reg 25 | Biotin-avidin inactive | RGS8-Gao confirm inactive | RGS7-Gao single inactive | RGS16-Gao conf inactive | RGS4-Gao single inactive | RGS19-Gao single inactive
O=C(O)[C@H]1Cc2ccccc2CN1S(=O)(=O)c1ccc(F)cc1	RGS7-Gao reg inconclusive (no result: GSH bead fluor) | Biotin-avidin inactive | RGS8-Gao confirm inactive | RGS7-Gao single inactive | RGS16-Gao conf inactive | RGS4-Gao single inactive | RGS19-Gao single inactive
Cc1c(Cl)cccc1NC(=O)CC(C(=O)O)C1CCCO1 (stereo unspecified)	RGS8-Gao 148[activator] | RGS-Gao 136 | Biotin-avidin inactive | RGS8-Gao confirm inactive | RGS7-Gao single inactive | RGS16-Gao conf inactive | RGS4-Gao single inactive | RGS19-Gao single inactive
CCOC(=O)c1cccc2c1-c1ccccc1/C2=N/O	none
S=c1[nH]nc(COc2ccccc2)n1Cc1ccccc1	RGS8-Gao 50.1, RGS16-Gao HTS 3.7 | RGS-Gao 80.3 | Biotin-avidin inactive | RGS8-Gao confirm inactive | RGS7-Gao single inactive | RGS16-Gao conf inactive | RGS4-Gao single inactive | RGS19-Gao single inactive
Cc1c(NC(=O)Nc2ccc3c(c2)OCO3)c(=O)n(-c2ccccc2)n1C	RGS7-Gao reg 226.6[activator], Avidin bead fluor 149 | RGS-Gao 121.8 | Biotin-avidin inactive | RGS8-Gao confirm inactive | RGS7-Gao single inactive | RGS16-Gao conf inactive | RGS4-Gao single inactive | RGS19-Gao single inactive
CCc1ccc(NC(=O)CN2CCc3ccccc3C2)cc1	none
O=C(Nc1cc(Oc2ccccc2)cc([N+](=O)[O-])c1)C12CC3CC(C1)CC(n1cnc(Cl)n1)(C3)C2	none
Cc1nc2ccccc2nc(C)c1=NOCc1ccccc1Cl	none
CC1CCC2(CC1)NC(CO)(CO)CO2 (stereo unspecified)	none
CC1CCN(S(=O)(=O)c2cccc(C(=O)NCc3ccco3)c2)CC1	GSH bead fluor 159
Cc1c(NC(=S)NC(=O)C(C)(C)C)c(=O)n(-c2ccccc2)n1C	none
Cn1cc(S(=O)(=O)NCc2ccc(Cl)cc2)c(=O)n(C)c1=O	RGS7-Gao reg inconclusive (no result: GSH bead fluor)
COc1ccc(/C=C/c2nnc(NC(C)=O)s2)cc1	RGS7-Gao reg inconclusive, RGS4-Gao reg 158[activator] (no result: GSH bead fluor) | Biotin-avidin inactive | RGS8-Gao confirm inactive | RGS7-Gao single inactive | RGS16-Gao conf inactive | RGS4-Gao single inactive | RGS19-Gao single inactive
CN1C(=O)/C(=N\OC(=O)c2ccccc2Cl)c2ccccc21	none
NC1=NC(c2ccccc2)N=C(Nc2ccccc2)N1 (stereo unspecified)	RGS7-Gao reg inconclusive, RGS8-Gao 0.9, RGS16-Gao HTS -30.5, RGS4-Gao reg -57.8 (no result: GSH bead fluor) | Biotin-avidin inactive | RGS8-Gao confirm inactive | RGS7-Gao single inactive | RGS16-Gao conf inactive | RGS4-Gao single inactive | RGS19-Gao single inactive
COc1ccc(C2(O)CCN(CC(=O)Nc3nc(-c4ccccc4)cs3)CC2)cc1	none
C=CCN(CC(=O)NCc1ccccc1)C(=O)c1csnn1	none (no result: RGS7-Gao reg, RGS8-Gao, RGS16-Gao HTS, RGS4-Gao reg, Avidin bead fluor) | Biotin-avidin inactive | RGS8-Gao confirm inactive | RGS7-Gao single inactive | RGS16-Gao conf inactive | RGS4-Gao single inactive | RGS19-Gao single inactive
COc1ccc(CN2CCN(S(=O)(=O)c3ccc(F)cc3)CC2)c(OC)c1OC	none
CCCCN(CC)Cc1ccc(CNC(=O)Nc2ccc(Cl)cc2)o1	none
COC1=C/C(=C/c2c(N)n3cc(C)sc3nc2=O)C=CC1=O	none

Compound activity: PubChem BioAssay, NMMLSC
